Reference: PubChem BioAssay (NCATS)
Active and inactive are the calls of the source. Calls follow the shape of the dose curve; as a rule, active = well fitted activation curve with a large enough effect; inconclusive = small, poorly fitted or top-dose-only effect; inactive = flat fitted curve, though single readings scatter.

Experiment: Confirmation and Secondary Assay for Modulators of Hemoglobin Beta Chain Splicing at IVS2 705 locus (AID 930);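 also: HeLa cells stably expressing the EGFP-705 splicing reporter; % of control where 0% means no effect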
Conditions: HeLa EGFP-705 splicing reporter, GFP fluorescence, 48 h; series mostly up to 46.1 µM; activation: at the top concentration
Method in brief: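 Assay measures total GFP intensity per well in HeLa EGFP-705 cells after 2 days with compound; mis-splicing normally truncates EGFP, so fluorescence indicates corrected splicing.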

activation, inactive:
CCOC(=O)C1=C[C@@]2(CC)CCCN3CCc4c(n1c1ccccc41)C32 (stereo not given in full) 3.59%
CC1(C)C(=O)C=C[C@]2(C)C1CC(=O)[C@]1(C)C2CC[C@@]2(C)C(c3ccoc3)OC(=O)C3O[C@@]321 (stereo not given in full) 0.349%
CNC(C)C1CC[C@H](N)[C@@H](OC2C(N)C[C@H](N)[C@@H](OC3OC[C@](C)(O)C(NC)[C@H]3O)C2O)O1 (stereo not given in full) 0.554%
C=C1c2c(Cl)ccc(O)c2C(O)=C2C(=O)[C@]3(O)C(O)=C(C(N)=O)C(=O)C(N(C)C)C3C(O)C12 (stereo not given in full) 1.35%
CC1CC[C@@]2(C(=O)O)CC[C@]3(C)C(=CCC4[C@@]5(C)CCC(O)C(C)(C)C5CC[C@@]43C)C2C1C (stereo not given in full) -0.895% [at 38.3 µM]
CN1C[C@H](C(=O)N[C@@]2(C)O[C@@]3(O)C4CCCN4C(=O)C(Cc4ccccc4)N3C2=O)C[C@H]2c3cccc4[nH]cc(c34)C[C@H]21 (stereo not given in full) 0.876%
COc1cc2c(c(OC)c1OC)-c1ccc(OC)c(=O)cc1C(NC(C)=O)CC2 (stereo not given) 0.24%
CC(=O)OC1CCC2(C)C3=C(CCC2C1(C)C)[C@@]1(C)CCC(C(C)CCC=C(C)C)[C@@]1(C)CC3 (stereo not given in full) -1.81%
COC(=O)C1C(O)CC[C@H]2CN3CCc4c([nH]c5ccccc45)C3C[C@H]12 (stereo not given in full) 2.03% [at 38.3 µM]
COc1cc2c(cc1OC)C1C(=O)c3c(cc4c(c3O)C=CC(C)(C)O4)OC1CO2 (stereo not given) 0.18% [at 38.3 µM]
